SMN2 splice enh: increases expression of the SMN2 splice variant. HEK293 SMN2-luciferase splicing reporter, luminescence, 30-36 h. Potency, µM (doses to about 46.1 µM), inactives show at the top dose activity change, positive = activation, actives largely listed as activators. hit rate 2.8% among 210,000; note: % of control where 0% means no effect; nearly all actives have a fitted effect of over 55% in size
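HEK293 cells carry an SMN2 […]–luciferase reporter in which exon 7 inclusion puts luciferase in frame. Cells were plated 10-12 h before compound addition, then incubated 30-36 h at 37C. ONE-Glo luminescence was read; sodium butyrate at 4.5 mM final served as control.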
FLuc counter: counter-screen for miR-21 project: firefly luciferase inhibitors or activators; purified FLuc, Km substrates, luminescence inhibition; Potency, µM (doses to about 57.5 µM), without a hit: at the top dose activity change, negative = inhibition, actives largely listed as inhibitors; hit rate 6.9% among 360,000; AID 588342;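 note: plate controls were vehicle for no effect and reference inhibitor for full effect; nearly all actives have a fitted effect of over 55% in size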
Target sequence (P08659 whole entry, looked up): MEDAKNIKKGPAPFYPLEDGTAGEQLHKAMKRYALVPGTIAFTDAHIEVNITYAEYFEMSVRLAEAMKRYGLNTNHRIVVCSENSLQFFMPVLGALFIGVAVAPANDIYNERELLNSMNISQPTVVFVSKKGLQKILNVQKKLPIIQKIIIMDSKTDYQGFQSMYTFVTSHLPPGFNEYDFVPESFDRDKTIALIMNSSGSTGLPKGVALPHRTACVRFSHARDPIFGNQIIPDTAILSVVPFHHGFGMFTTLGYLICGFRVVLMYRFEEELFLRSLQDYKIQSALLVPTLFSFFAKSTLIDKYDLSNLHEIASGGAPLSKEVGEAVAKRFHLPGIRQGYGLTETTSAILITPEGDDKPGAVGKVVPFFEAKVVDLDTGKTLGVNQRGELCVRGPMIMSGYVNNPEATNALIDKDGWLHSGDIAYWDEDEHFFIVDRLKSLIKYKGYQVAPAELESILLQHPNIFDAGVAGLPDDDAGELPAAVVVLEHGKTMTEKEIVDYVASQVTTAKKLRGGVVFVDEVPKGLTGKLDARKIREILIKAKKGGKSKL
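Purified P. pyralis luciferase, 10 nM final, with Km-level 10 uM D-luciferin and 10 uM ATP in 50 mM Tris acetate pH 7.5, 10 mM Mg acetate, 0.01% Tween-20, 0.05% BSA; 6-point qHTS titration about 60 µM downward; luminescence read.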
ELG1 genotox: inducers of genotoxicity in HEK293T ELG1-luciferase cells; HEK293T ELG1-luciferase reporter, luminescence, 16 h; Potency, µM (highest dose often 46 µM), for the others: top-dose activity change, positive = activation, most hits filed as activators; AID 504466; hit rate 1.3% among 330,000; note: % of control where 0% means no effect; nearly all actives have a fitted effect of over 60% in size
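After overnight (16 hr) compound treatment at 37 °C, ELG1-luciferase HEK293T cells were lysed with ONE-Glo; luminescence quantified 30 min later at room temperature.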
NPC1 prom act: NPC1 promoter activation; Huh7 NPC1 promoter luciferase reporter, 24 h; AID 485313; Potency, µM (doses to about 9.22 µM), for inactives: top-dose activation, usual class: activators; hit rate 2.4% among 320,000; note: % of control where 0% means no effect; nearly all actives have a fitted effect of over 60% in size
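Luminescence read-out of NPC1 promoter-driven luciferase in stably transfected Huh7 cells; compounds delivered in DMSO and left 24 h at 37C, 5% CO2, qHTS titration format.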
Rab9 promoter act: activates the Rab9 promoter; Huh7 Rab9 promoter-luciferase reporter, luminescence, 24 h; Potency, µM (highest dose often 9.22 µM), for the others: top-dose activation, negative = inhibition, most hits filed as activators; hit rate 2.8% among 320,000; note: % of control where 0% means no effect; nearly all actives have a fitted effect of over 60% in size
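Huh7 reporter line, Rab9 promoter upstream of luciferase. Compound exposure 24 h at 37 °C in reduced-serum medium with 10% FBS. Read-out: luminescence.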
* marks the source's active call; other numbers are inactive results; ? = inconclusive; nt = not tested or not shown; [ ] = another dose, or the depositor's remark. Shown are actives, neighbours in structure and some others; about 7.4% of the full set was active somewhere. Calls come from the whole dose curve; as a rule, active = well fitted curve in the direction sought with a large enough effect; inconclusive = small, poorly fitted or top-dose-only effect, or another doubt; inactive = no such curve, though single readings can be large; an effect the other way counts as inactive or inconclusive. Potency is the fitted concentration of half-maximal effect.

SMILES	SMN2 splice enh	FLuc counter	ELG1 genotox	NPC1 prom act	Rab9 promoter act
C#CC(C)(CC)NC(=O)Cn1nnc(-c2ccc(OCc3ccccc3Cl)cc2)n1 (configuration not stated)	-19.4%	-18.5%	nt	nt	nt
CC(C)Sc1nc(SCC(=O)NCc2ccco2)c2c3c(sc2n1)COC(C)(C)C3	-1.0%	9.53µM*	?	6.7%	13.1%
Cc1ccccc1CN1C(=O)c2ccccc2Sc2ccc(C(=O)OCc3ccco3)cc21	nt	-2.4%	nt	nt	nt
O=C(c1ccco1)N1N=C(c2cccs2)CC1c1ccc(F)cc1 (configuration not stated)	-9.0%	-3.2%	-0.8%	6.6%	-2.9%
COc1ccc(S(=O)(=O)N2CCN(Cc3nc4ccc(C)cc4o3)CC2)cc1	nt	-14.7%	nt	nt	nt
Cc1ccc(C(=O)N(Cc2nnc(-c3ccc(Cl)cc3)o2)C2CC2)o1	nt	-26.5%	1.1%	0.6%	-4.7%
Cc1ccc(NC(=O)CCc2c(C)nc3cc(-c4ccccc4)nn3c2C)cc1F	19.1%	10.7µM*	nt	nt	nt
O=C(Cn1nnc(-c2ccccc2)n1)c1ccccc1	-14.2%	?	9.6%	11.1%	10.7%
O=C(NNC(=S)NCC1CCCO1)c1cc(Br)ccc1Cl (configuration not stated)	nt	2.6%	-0.1%	-4.4%	-2.2%
Cc1ccc(C)c(CSc2nc3ccncc3n2CC(=O)Nc2ccc(N(C)C)cc2)c1	-29.3%	?	nt	nt	nt
CSc1nc2nc(-c3ccccc3)cc(=O)n2[nH]1	?	6.75µM*	?	18.7%	1.2%
O=[N+]([O-])c1cccc(-c2nc(-c3ccncc3)no2)c1	16.7%	?	?	?	?
CCc1ccc(Nc2nnc(SCC(=O)Nc3sccc3C(N)=O)s2)cc1	?	2.13µM*	-1.8%	28.4%	17.6%
CCOc1ccccc1NC(=O)C(C)n1nnc2sc3c(c2c1=O)CCCC3 (configuration not stated)	18.8%	1.8%	nt	nt	nt
Cc1ccc(NC(=O)C(=O)c2cn(CC(=O)N3CCCCC3)c3ccccc23)cc1	4.4%	9.53µM*	-1.4%	1.2%	-2.3%
O=c1nc2n(c3ccccc13)Cc1ccccc1-2	12.3%	5.8%	-1.1%	-1.9%	-1.7%
CCN(C(=O)C1CCC(CNS(=O)(=O)c2cccc3nsnc23)CC1)c1cccc(C)c1 (configuration not stated)	-28.0%	1.6%	nt	nt	nt
CC1CCc2c(sc(NC(=O)CSc3ncn[nH]3)c2C#N)C1 (configuration not stated)	nt	10.7µM*	-7.8%	-42.7%	-32.7%
C/C(=N/OC(=O)c1ccc(Cl)cc1Cl)c1oc(C)nc1C	nt	7.57µM*	-1.1%	-3.4%	7.1%
O=C(NC1CC1)c1cccc(NC(=O)c2cn3ccccc3n2)c1	nt	nt	11.9%	?	3.16µM*
Cc1ccc(-c2ccc(SCC(=O)Nc3ccc4c(c3)OCCO4)nn2)cc1	23.4%	1.9µM*	11.1%	17.6%	15.5%
Cc1c(C)c2ccc(OCC(=O)Nc3ccccn3)c(C)c2oc1=O	nt	0.0338µM*	?	-34.3%	-20.3%
O=C(CSc1nc2ccccc2s1)Nc1ccc(N2CCOCC2)c(Cl)c1	-7.1%	?	6.9%	0.1%	0.7%
C(=N\NC1=Nc2cccc3cccc1c23)/c1cccnc1	11.2µM*	4.78µM*	?	3.55µM*	2.51µM*
O=C(O)c1ccc(N/N=C/C=C/c2ccc([N+](=O)[O-])o2)cc1	nt	16.9µM*	1.0%	-2.3%	16.0%
SMILES	SMN2 splice enh	FLuc counter	ELG1 genotox	NPC1 prom act	Rab9 promoter act
Brc1ccc2[nH]c3c(c2c1)CCC3	nt	-3.1%	-2.9%	-4.4%	1.6%
COc1ccc(NC(=O)CN2C(=O)NC3(CCCC3)C2=O)cc1	nt	-0.5%	5.9%	?	5.4%
CC(=O)CSc1nc2c(c(=O)[nH]c(=O)n2C)n1Cc1cccc(Br)c1	nt	1.2%	20.6µM*	-1.5%	-0.1%
CSc1sccc1/C=C(/C#N)C(=O)c1ccco1	nt	15.1µM*	7.7%	18.6%	12.4%
CC(=O)c1cnc2cc(C)nn2c1C	-9.8%	-2.0%	1.0%	-4.6%	3.5%
O=C(Nc1ccc(S(=O)(=O)N2CCCCC2)cc1)C1CC(=O)N(c2ccc(Cl)cc2)C1 (configuration not stated)	nt	-1.4%	-12.6%	-6.3%	-5.7%
NNc1ccc(Cl)c(C(=O)O)c1	nt	12µM*	?	1.26µM*	1.26µM*
O=C(NN=Cc1ccccc1Cl)c1ccc(-n2cnnn2)cc1	nt	nt	3.2%	nt	nt
O=C(CSc1nc(-c2ccccc2)cs1)NCCCN1CCCC1=O	nt	nt	1.2%	nt	nt
CC(=O)Nc1cccc(NC(=O)c2oc3ccccc3c2C)c1	11.2µM*	6.01µM*	?	3.16µM*	3.55µM*
NC(=O)c1c(NC(=O)c2ccc(N3C(=O)CCC3=O)cc2)sc2c1CCCC2	nt	10.7µM*	7.6%	1.0%	-3.3%
CCCCCCCCNC(=O)/C(C#N)=C/c1ccc2c(c1)OCCO2	-28.8%	-0.8%	0.8%	-0.9%	-6.6%
COc1cccc(/C=N/Nc2snc(SC)c2C#N)c1O	-61.6%	4.78µM*	2.6%	1.2%	2.6%
Cn1nnnc1SCc1ccc(C(=O)Nc2nccs2)cc1	11.2µM*	15.1µM*	?	29.8%	?
COc1ccc2oc(-c3ccco3)cc(=O)c2c1	11.2µM*	12µM*	?	2.51µM*	0.794µM*
COc1ccc(OCC(=O)Nc2nc3cc4c(cc3s2)OCCO4)cc1	nt	nt	-1.6%	nt	nt
S=C(NCCc1ccccc1)NC1CCCCCC1	12.6µM*	10.7µM*	8.2µM*	2.51µM*	3.16µM*
Oc1ccc(N=C/C=C/c2ccc(Br)cc2)cc1-c1nc2ccccc2s1	-1.2%[1.84 µM]	7.57µM*	?	3.16µM*	?
Cc1ccc(C(=O)Nc2ccc3oc(-c4cccnc4)nc3c2)c(Cl)c1	-4.8%	?	nt	nt	nt
N#C/C(=C\c1ccc(O)c([N+](=O)[O-])c1)c1nc2ccccc2s1	-57.8%	13.5µM*	-8.7%	-1.6%	0.2%
CCOc1ccc(/C=C/C2=Cc3c(sc(NC(=O)CSc4n[nH]c(N)n4)c3C#N)C(C)(C)C2)cc1	2.8%	9.53µM*	-15.5%	10.7%	0.7%
O=C(COc1ccc(Cl)cc1Cl)NC(=S)Nc1ccccc1C(=O)O	nt	6.75µM*	3.8%	5.4%	11.9%
COc1ccc(/C=N/NC(=O)c2nnn(-c3nonc3N)c2-c2cccs2)c(OC)c1	nt	?	-0.5%	-8.4%	-5.5%
COC(=O)c1ccc(NC(=O)COc2ccc3c(c2)OCO3)cc1	nt	0.9%	0.2%	-2.9%	-0.3%
Cc1cc(C)cc(C(=O)Nc2nc3ccccc3[nH]2)c1	nt	10.7µM*	?	2.51µM*	?
C/C=C(\C)C(=O)N1CCC(C(=O)c2ccccc2)CC1	nt	-0.2%	-6.9%	-4.0%	-6.7%
CCn1c(SCC(=O)OC)nc2cc(S(=O)(=O)N3CCOCC3)ccc21	nt	6.7%	11.7%	-3.8%	-4.0%
CCCOc1cccc(-c2cc(C(=O)NN)c3ccccc3n2)c1	-83.3%	21.3µM*	-2.0%	0.6%	1.6%
CCCCC1CCC(CCCC(C)CCC(=O)O)CC1 (configuration not stated)	-8.5%	26.9µM*	nt	nt	nt
